# Source: PubChem BioAssay (The Scripps Research Institute Molecular Screening Center)
# Rows were chosen to be rich in hits. Some 2.8% of all compounds tested hit in one or more screens of this group.
# HGIII-sPLA2 inh: Blocks human group III sPLA2 activity; Q9NZ20; QFRET BODIPY PC-A2 liposome hydrolysis, fluorescence; inhibition, % at 12.2 µM; hit rate 0.56% among 370,000; AID 743126;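 active = inhibition above mean plus 3 SD of compounds lying within the high and low control bounds, cut at about 19% in these data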;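 also: 0% = median of test compound wells and 100% = no enzyme DMSO wells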
# Target sequence (Q9NZ20 whole entry, looked up): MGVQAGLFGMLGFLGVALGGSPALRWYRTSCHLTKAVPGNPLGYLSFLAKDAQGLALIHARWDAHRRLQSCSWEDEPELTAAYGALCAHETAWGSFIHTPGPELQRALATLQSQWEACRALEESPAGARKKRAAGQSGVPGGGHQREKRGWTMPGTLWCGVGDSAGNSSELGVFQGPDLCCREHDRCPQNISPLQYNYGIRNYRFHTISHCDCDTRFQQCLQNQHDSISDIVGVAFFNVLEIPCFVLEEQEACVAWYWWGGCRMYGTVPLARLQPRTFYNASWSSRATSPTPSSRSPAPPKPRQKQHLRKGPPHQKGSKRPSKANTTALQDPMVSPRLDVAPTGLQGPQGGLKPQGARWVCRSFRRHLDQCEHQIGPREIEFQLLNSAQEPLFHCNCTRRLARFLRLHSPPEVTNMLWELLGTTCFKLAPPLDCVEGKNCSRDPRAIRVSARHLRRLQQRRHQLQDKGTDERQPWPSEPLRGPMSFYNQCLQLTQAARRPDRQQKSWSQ
# MsrA act: activators of bovine methionine sulfoxide reductase A; activation, % at 10.6 µM; AID 602163; hit rate 0.3% among 360,000; purified bovine MsrA, absorbance read-out; in the data active = activation above about 7.5%;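 also: 0% = vehicle and 100% = reference activator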
# MsrA inhibitor: inhibits bovine methionine sulfoxide reductase A; purified bovine MsrA, absorbance read-out; inhibition, % at 15.5 µM; hit rate 0.75% among 360,000; in the data active = inhibition above about 4.5%;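 also: 0% = vehicle wells with enzyme and 100% = reference inhibitor wells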
# rCAG RNA binder: molecules binding r(CAG) RNA repeats; r(CAG) RNA repeat, TO-PRO-1 dye displacement fluorescence; hit rate 1.3% among 370,000; inhibition, % at 3 µM;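 active = inhibition above the plate cutoff, the mean of all test compounds on that plate plus 3 SD, cut at about 35% in these data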;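 also: 0% = DMSO alone and 100% = 100 µM mitoxantrone as full dye displacement; higher means more dye released from RNA so lower well fluorescence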
# MsrA activ conf: bovine methionine sulfoxide reductase A activation confirmed | shares compounds with MsrA act | purified bovine MsrA, absorbance read-out | activation, % at 10.6 µM | hit rate 12% among 1,000 | AID 602270; in the data active = activation above about 4%;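 also: enzyme coupled to thioredoxin and thioredoxin reductase with NADPH; 0% = vehicle wells and 100% = reference activator wells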
# Starred values were filed as active, the others as inactive; . = no result shown.
SMILES,HGIII-sPLA2 inh,MsrA act,MsrA inhibitor,rCAG RNA binder,MsrA activ conf
COc1ccc(C(C)(O)c2nc(-c3cccc(C(F)(F)F)c3)cs2)cc1 (configuration not stated),-12.5,9.8*,1.0,3.6,1.8
CCOC(=O)Cc1csc(NC(=O)c2cc(=O)c3ccccc3o2)n1,3.9,-15.2,3.4,4.5,.
N#Cc1ccc(C(=O)NC(=S)NC2CCCCC2)cc1,18.5,-0.2,0.8,2.5,.
CC(Oc1ccc2ccc(=O)oc2c1)C(=O)NCC1CCC(C(=O)O)CC1 (configuration not stated),8.0,-9.4,2.1,1.5,.
CC(C)C(NC(=O)[C@H](Cc1ccc(O)cc1)NC(=O)OC(C)(C)C)P(=O)(O)OC(Cc1ccccc1)C(=O)O (some centres not stated),6.1,.,.,.,.
COc1cc(OC)c(OC)cc1/C=N/NC(=O)c1ccc(CSc2nc(C)cc(C)n2)cc1,1.1,-4.5,0.3,0.1,.
COc1ccc(C(=O)NC(=O)COC(=O)C2CC2C)cc1 (configuration not stated),9.2,8.0*,-0.4,1.0,-3.2
CCCCCC(=O)NNC(=S)NC(=O)c1cccc([N+](=O)[O-])c1,1.0,8.9*,0.8,5.9,0.7
COc1ccc2nc(NC(=O)CSc3nc(C)cc(=O)[nH]3)sc2c1,1.8,-10.6,-0.3,11.5,.
COc1cc(OC)cc(C(=O)NC(=S)Nc2ccc(Cl)c(C(=O)O)c2)c1,7.0,-2.4,0.5,14.0,.
CC1CCN(CCCNC(=O)c2coc3nc4ccccc4nc23)CC1,-4.8,9.0*,1.1,2.7,-1.5
COc1ccc(NC(=O)C(c2ccc(C#N)cc2)n2c(=O)c(-c3cc4ccccc4[nH]3)nc3ccccc32)cc1 (configuration not stated),-3.1,.,1.3,18.6,.
CC(=O)Nc1ccc2[nH]c3ccccc3c2c1,-2.6,-5.5,1.1,2.0,.
CC(=O)N(C)C[C@@H]1Oc2cc(Br)ccc2S(=O)(=O)N([C@H](C)CO)C[C@@H]1C,1.1,.,0.7,4.5,.
CCOc1ccc(-c2nnc(-c3cccnc3)o2)cc1OCC,6.5,9.2*,2.4,-5.5,1.1
C=CCN(c1cccc(C(F)(F)F)c1)S(=O)(=O)c1cccc(C(=O)OCC(=O)Nc2ccccc2)c1,-7.7,8.3*,1.7,0.3,-1.4
O=C(N/C(=N\O)c1ccccc1)Nc1ccc(Cl)cc1,7.1,-4.3,1.9,-0.3,.
Cc1ccccc1OCC(=O)Nc1ccc(S(=O)(=O)Nc2onc(C)c2C)cc1,-13.7,-13.8,0.5,31.4,.
NNC(=O)CC(=O)NC1(Cc2ccc(O)cc2)CCCCC1,-17.5,2.4,-0.4,0.7,.
Nc1nc2ccccc2n1/N=C/c1ccc([N+](=O)[O-])s1,1.7,8.0*,2.9,2.5,7.8*
C[C@]12c3[nH]c4cc(-c5ccco5)ccc4c3CCN1C(=O)[C@@H](CC(=O)NCCC1=CCCCC1)C[C@@H]2C(=O)N1CCCCC1,-16.6,8.3*,0.8,9.8,-3.2
COc1cccc(C2=CC(=O)CCC2)c1,0.8,-3.3,0.3,1.0,.
OC[C@@H]1CN(Cc2ccc3c(c2)OCO3)C[C@H](n2cnc3c(N4CCOCC4)ncnc32)O1,14.9,7.8*,0.6,-0.6,0.3
CCOc1ccc(/C=N/NC(=O)c2cc3c(OC)cccc3[nH]2)cc1,-12.5,-4.1,0.5,4.8,.
CC(=O)c1c(C)n(-c2ccc(Cl)cc2)c2ccc(O)cc12,-4.3,7.8*,-0.8,-1.1,0.1
SMILES,HGIII-sPLA2 inh,MsrA act,MsrA inhibitor,rCAG RNA binder,MsrA activ conf
Cc1cc(NC(=O)CCSc2nc(-c3ccco3)cc(C(F)(F)F)n2)n(-c2ccccc2)n1,-19.8,17.6*,0.0,10.4,1.4
O=C(N/N=C/C=C\c1ccccc1[N+](=O)[O-])c1ccncc1,-4.3,-7.2,2.6,-1.8,.
Cc1ccc(-n2[nH]c(C)c(C=Nc3ccc4[nH]c(=O)[nH]c4c3)c2=O)cc1,-1.5,7.8*,3.3,7.2,-0.5
CC(C)N(C#N)c1nc(N2CCOCC2)nc(N2CCOCC2)n1,-5.2,17.3*,0.2,-7.7,-4.1
c1ccc(-c2nc(NC3CC3)nc(-n3ccnc3)n2)cc1,3.5,14.1*,0.5,4.8,-1.6
O=C(Nc1cccnc1Cl)c1cccs1,1.9,16.8*,-0.9,-0.6,-0.9
O=C(COC(=O)CCCNC(=O)c1ccc(Cl)cc1)NC1CC1,4.6,7.9*,-0.3,2.2,-2.2
CCOC(=O)C1NN=C(C(=O)c2ccc(C)cc2)C1c1ccc(C)cc1 (configuration not stated),-16.2,-2.7,0.2,3.4,.
Nc1ncnc2nc(SCc3ccccc3)[nH]c12,2.3,7.8*,0.4,1.3,-0.1
CCOc1ccccc1N1CC(C(=O)NCCc2ccc(S(N)(=O)=O)cc2)CC1=O (configuration not stated),0.4,-2.2,-0.5,4.5,.
O=C(CN1CCCCC1)Nc1cccc(Br)c1,2.6,7.8*,0.1,3.4,-1.2
COc1cc(S(=O)(=O)N2CCOCC2)ccc1NC(=O)COC(=O)CC12CC3CC(CC(C3)C1)C2,-35.0,-1.9,0.1,15.2,.
CCCCCCn1cc(CN2CC=CS2(=O)=O)nn1,9.4,.,.,-1.1,.
Fc1ccc(NC(=S)Nc2ccc(Cl)cc2)cc1,6.0,-12.7,0.2,0.8,.
Cn1cc(/C=N/NC(=O)c2ccc(C#N)cc2F)c2ccccc21,-0.5,-3.4,3.1,1.4,.
OC(c1ccc(F)c(F)c1)c1nc(-c2ccc3ccccc3c2)cs1 (configuration not stated),-14.3,9.2*,-0.8,6.5,0.6
Cc1ccc(S(=O)(=O)N/N=C/c2ccccc2F)cc1[N+](=O)[O-],-2.1,-5.4,0.6,8.0,.
Fc1ccc(NC(=S)Nc2ccccc2N2CCOCC2)cc1Cl,12.1,9.7*,-0.3,0.8,-0.5
CCOC(=O)C(C)Oc1ccccc1C1NC(=O)NC(C)=C1C(=O)Nc1ccc(C)c(C)c1 (configuration not stated),-4.1,1.3,0.6,-3.4,.
Cc1cccc(Nc2ncnc(N)n2)c1,2.3,13.2*,2.2,0.5,-1.4
CCCC(=O)Nc1ccc(C(=O)COC(=O)C2=COCCO2)cc1,0.5,8.1*,-0.2,0.3,-0.3
CCC1CCCCN1S(=O)(=O)c1ccc(NC(=O)c2cccs2)cc1 (configuration not stated),-31.8,-1.4,0.9,8.1,.
COc1ccc(NC(=O)/C=C/c2ccc(F)cc2)cn1,-4.5,-2.0,1.2,-1.2,.
COc1cc(OC)c(CN2CCCCCCC2)cc1Br,11.0,12.1*,-0.3,2.9,-2.5
Cc1ccc(-c2ccc(/C=N/NC(=O)CN3CCCC3)o2)cc1Cl,-14.8,8.8*,1.6,4.6,0.6
COc1cc(OC)c2c(-c3cccc(-c4ccc(C(C)=O)cc4)c3)cc(=O)oc2c1,.,-1.0,.,.,.
Cc1ccc(CNC(=O)CSc2ccsc2[N+](=O)[O-])cc1,-5.0,-12.6,-0.5,12.3,.
Cc1cc(C(C)(C)C)cc(S(=O)(=O)NCCO)c1C,-0.6,-0.8,-0.7,-2.0,.
